SENP8 block-1: SENP8 protease inhibitors, primary screen, biochemical, luminescence; Sentrin-specific protease 8 (Homo sapiens), Q96LD8; purified SENP8, Z-RLRGG-aminoluciferin cleavage; inhibition, % at 10 µM; actives 1.2% (n = 330,000); AID 2540, 2010; in the data active = inhibition above about 50%
LGR2 inh: inhibitors of bursicon-induced LGR2 CRE-luciferase signal, primary screen, cell-based, HEK293, CRE-luciferase reporter, bursicon stimulation. bursicon-stimulated, 4 h. Drosophila bursicon receptor LGR2 (rickets). AID 720647, 2013. inhibition, % at 9.99 µM. actives 0.35% (n = 380,000);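 active = drop in luminescence signal, shown as inhibition above about 50% in the replicate tests, limit read from the data, passing the limit was not always enough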;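 note: agonist challenge used bursicon conditioned medium at about half maximal strength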
SENP7 inh: SENP7 protease inhibitors, primary screen, biochemical, luminescence, uHTS | Sentrin-specific protease 7 (Homo sapiens), Q9BQF6 | recombinant SENP7, Z-RLRGG-aminoluciferin luminescence, 40 min | inhibition, % at 5 µM | actives 1.5% (n = 330,000) | AID 434973, 2010;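 active = inhibition above about 50% at the single test dose, limit read from the data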;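 note: plate controls were DMSO with enzyme for no effect and no enzyme buffer wells for full effect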
Target sequence (Q9BQF6 706-1050 limits assumed): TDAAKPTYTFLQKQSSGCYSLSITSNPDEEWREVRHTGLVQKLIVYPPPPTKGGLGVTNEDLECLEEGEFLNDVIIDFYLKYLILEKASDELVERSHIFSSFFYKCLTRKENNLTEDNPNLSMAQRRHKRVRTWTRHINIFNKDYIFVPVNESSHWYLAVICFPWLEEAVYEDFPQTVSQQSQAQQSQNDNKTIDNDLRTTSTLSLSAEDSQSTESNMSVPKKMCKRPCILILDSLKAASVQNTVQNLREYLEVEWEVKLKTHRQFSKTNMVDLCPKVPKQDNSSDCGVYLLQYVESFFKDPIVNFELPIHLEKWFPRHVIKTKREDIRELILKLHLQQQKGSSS
SENP8 block-2: human SENP8 protease inhibitors, primary screen, biochemical, fluorescence, Nedd8 protein substrate, uHTS; Sentrin-specific protease 8 (Homo sapiens), Q96LD8; recombinant SENP8; inhibition, % at 20 µM; actives 0.64% (n = 360,000); AID 602440, 2012; in the data active = inhibition mostly above about 40%, no sharp cut-off; inactive = mostly below about 27%
HSP90 refold inh: HSP90 inhibitors, primary screen, cell lysate, luminescence | Heat shock protein HSP 90 (rabbit reticulocyte lysate; luciferase refolding) | Rabbit reticulocyte lysate, luciferase refolding luminescence, 3 h | inhibition, % at 5.6 µM | actives 0.91% (n = 290,000) | AID 1789, 2009;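 active = inhibition above the screen-wide mean plus 3 SD, computed separately per campaign, cut at about 16% in these data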;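 note: 0% = DMSO wells and 100% = 60 µM geldanamycin wells; inhibitors lower the luminescence because luciferase stays unfolded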
SENP6 block: SENP6 protease inhibitors, primary screen, biochemical, luminescence, uHTS; Recombinant SENP6 catalytic domain, aminoluciferin luminescence; Sentrin-specific protease 6 (Homo sapiens), Q9GZR1; AID 2599, 2010; actives 1.8% (n = 330,000); inhibition, % at 10 µM;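 active = inhibition above about 50% at the single tested dose, limit read from the data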;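 note: plate controls were DMSO wells with enzyme for no effect and DMSO wells lacking enzyme for full effect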
SENP8 conf: SENP8 protease inhibitors, retest, confirmation, biochemical, luminescence, single concentration | shares compounds with SENP7 inh | Recombinant SENP8, Z-RLRGG-aminoluciferin luminescence, 60 min | inhibition, % at 12.5 µM | actives 40% (n = 6,200) | AID 488912, 2010;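 active = mean inhibition across replicates above about 50%, limit read from the data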
SENP6 conf: SENP6 protease inhibitors, confirmation, biochemical, luminescence, single concentration; inhibition, % at 12.5 µM; AID 488915, 2010; shares compounds with SENP7 inh; actives 58% (n = 6,200); recombinant SENP6, Z-RLRGG-aminoluciferin luminescence
SENP7 conf: SENP7 protease inhibitors, retest, confirmation, biochemical, luminescence, single concentration. shares compounds with SENP7 inh. recombinant SENP7, Z-RLRGG-aminoluciferin luminescence, 40 min. inhibition, % at 12.5 µM. actives 69% (n = 6,200). AID 488917, 2010
Casp3 select: caspase-3 protease inhibitors, confirmation, selectivity assay for SENP inhibitor project, biochemical, single concentration. shares compounds with SENP7 inh. purified caspase-3, Z-DEVD-aminoluciferin luminescence, 60 min. inhibition, % at 12.5 µM. actives 60% (n = 6,200);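 active = mean inhibition above about 50%, limit read from the data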;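 note: plate controls were enzyme with DMSO for no effect and wells without caspase-3 for full effect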
Target sequence (P42574 28-227 limits assumed): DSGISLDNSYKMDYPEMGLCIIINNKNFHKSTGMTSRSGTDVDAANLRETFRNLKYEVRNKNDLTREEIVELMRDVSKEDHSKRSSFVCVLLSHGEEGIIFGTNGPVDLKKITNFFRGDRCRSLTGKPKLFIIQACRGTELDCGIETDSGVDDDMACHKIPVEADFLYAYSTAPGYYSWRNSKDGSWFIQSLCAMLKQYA
Luc interf: counter-screen for SENP inhibitors: luminescence interference; shares compounds with SENP7 inh; Pre-incubated SENP8/Z-RLRGG-aminoluciferin, luciferase luminescence interference; inhibition, % at 12.5 µM; actives 39% (n = 6,200); AID 488919;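 active = mean inhibition above about 50% when retested at one dose, limit read from the data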;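 note: plate controls were DMSO wells with completed reaction for no effect and substrate without enzyme for full effect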
Starred values were filed as active, the others as inactive; · = no result given; ! = not active in a repeat. A selection: hits, their analogues and other compounds. The true share with any hit is near 2.3%.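 Rule for the calls, unless noted: active = mean inhibition above about 50% in the one-dose retest (limit read from the data); inactive = the rest.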

SMILES	SENP8 block-1	LGR2 inh	SENP7 inh	SENP8 block-2	HSP90 refold inh	SENP6 block	SENP8 conf	SENP6 conf	SENP7 conf	Casp3 select	Luc interf
CC(C)COc1ccc(/C=C2/Sc3ccccc3C2=O)cc1	94*	·	95*	-274	-2	96*	4	22	23	16	12
O=C1c2ccccc2-c2onc3ccc(Oc4ccccc4)c1c23	20	37	7	29	0	38	·	·	·	·	·
COCC#Cc1cnc2c(c1)C(=O)N([C@H](C)CO)C[C@@H](C)[C@H](CN(C)C(=O)CN1CCOCC1)O2	·	2	·	·	·	·	·	·	·	·	·
COC(=O)c1ccc(COC(=O)c2cccnc2Cl)cc1	37	-48	46	6	1	51*	50*	46	79*	66*	56*
CC1=NN(C(N)=S)C(=O)C1N=Nc1ccc(C)c(Br)c1 (stereo not drawn)	93*	-51	78*	18	2	95*	62*	53*	43	68*	36
Cc1ccc(/C=C/c2nnc(-c3cccs3)o2)cc1	86*	19	0	-304	8	91*	-5	43	67*	43	23
Cc1[nH]n(C(N)=S)c(=O)c1N=Nc1ccc(S(=O)(=O)N2CCCCCC2)cc1	49	·	26	37	11	73*	51*	43	48	45	20
Nc1cccc2c1C(=O)N(c1ccccc1)C2=O	1	-32	1	-429	·	-4	·	·	·	·	·
N/C(=N\OC(=O)c1ccc2ccccc2c1)c1ccncc1	56*	12	67*	-12	5	47	70*	71*	90*	77*	73*
C[C@@H]1CN([C@H](C)CO)C(=O)c2cc(NC(=O)CCCCCC(=O)Nc3ccccc3N)ccc2O[C@@H]1CN(C)C(=O)Nc1ccccc1	·	7	·	·	·	·	·	·	·	·	·
COc1cccc(NC(=O)c2ccc(NC(=O)C(C)C)cc2)c1	55*	-20	75*	9	2	73*	13	56*	85*	74*	0
CC(=O)N(C)C[C@H]1Oc2ncc(-c3cccnc3)cc2C(=O)N([C@@H](C)CO)C[C@H]1C	·	26	·	·	·	·	·	·	·	·	·
CCCC(=O)Nc1ccc2c(c1)C(=O)N(C)C[C@@H](OC)[C@H](C)CN(C(=O)c1cnccn1)[C@H](C)CO2	·	10	·	·	·	·	·	·	·	·	·
CCOC(=O)C1CCN(Cc2ccc(O)c(OC)c2)CC1	2	10	12	10	0	96*	6	0	-2	-2	-1
Cc1[nH][nH]c(=O)c1C(c1ccc(N(C)C)c(Br)c1)c1c(C)[nH][nH]c1=O	-5	11	-8	25	1	5	·	·	·	·	·
Cn1c(C(=O)O)cc2cc(Oc3ccccc3)ccc21	64*	1	13	-25	1	80*	7	66*	82*	71*	72*
Cc1ccc(C(=O)Nc2nccc(-c3cccs3)n2)cc1	-10	·	-10	-7	-1	-14	·	·	·	·	·
CCc1ccc2oc(-c3ccc(NC(C)=O)cc3)nc2c1	72*	·	78*	-446	5	75*	44	79*	96*	33	18
C[C@H]1CN([C@@H](C)CO)C(=O)c2cccc(NC(=O)c3ccncc3)c2O[C@H]1CN(C)C(=O)Nc1cccc2ccccc12	·	3	·	·	·	·	·	·	·	·	·
O=C(NC1CCCC1)N1CC2(C1)[C@@H](c1ccccc1)[C@@H](CO)N2CC1CCOCC1	·	5	·	·	·	·	·	·	·	·	·
N#Cc1ccc(C(=O)Nc2nc3ccccc3[nH]2)cc1	50*	-15	73*	-33	9	69*	2	40	71*	68*	-1
CNC[C@H]1Oc2ccc(NS(=O)(=O)c3ccccc3)cc2C(=O)N([C@@H](C)CO)C[C@@H]1C	·	13	·	·	·	·	·	·	·	·	·
Nc1cccnc1Sc1ccc(Cl)cc1	42	·	36	-44	0	55*	-5	-7	-10	-5	-4
O=C1C=C(Nc2ccccc2)C(=O)c2ccccc21	80*	19	82*	25	3	90*	26	29	47	47	14
CCC(=O)Nc1ccc2c(c1)OC[C@H](C)N(C(=O)C1CCC1)C[C@H](C)[C@@H](OC)CN(C)C2=O	·	3	·	·	·	·	·	·	·	·	·
SMILES	SENP8 block-1	LGR2 inh	SENP7 inh	SENP8 block-2	HSP90 refold inh	SENP6 block	SENP8 conf	SENP6 conf	SENP7 conf	Casp3 select	Luc interf
COc1ccc(-n2c3nc4ccccc4nc3c3c(=N)oc(C)nc32)cc1	63*	-7	75*	-285	-7	90*	4	40	19	-2	-4
COc1cccc(NC(=O)CC(=O)c2ccc([N+](=O)[O-])cc2)c1	69*	-44	58*	22	1	71*	82*	80*	93*	72*	74*
O=C(NN1C(=O)C2C3c4ccccc4C(c4ccccc43)C2C1=O)c1ccccc1 (stereo not drawn)	-2	12	1	9	2	-7	·	·	·	·	·
Cc1noc(C)c1S(=O)(=O)Nc1ccc2c(c1)C(=O)N([C@H](C)CO)C[C@H](C)[C@H](CN(C)Cc1ccc(Oc3ccccc3)cc1)O2	·	-2	·	·	·	·	·	·	·	·	·
Cc1ccc(-c2nc3cc(C)ccc3o2)cc1	89*	·	90*	-34	13	90*	58*	77*	94*	78*	33
c1ccc(-c2ccc(-c3nc(-c4ccccn4)no3)cc2)cc1	97*	102*	98*	-32	78*	98*	-24	74*	81*	97*	17
O=C(Nc1ccc(F)cc1)C(=O)c1c(O)[nH]c2ccc([N+](=O)[O-])cc12	53*	·	4	36	-2	75*	66*	68*	91*	74*	36
CNC[C@@H]1Oc2ccc(NS(=O)(=O)c3ccc(OC)cc3)cc2CC(=O)N([C@@H](C)CO)C[C@H]1C	·	-1	·	·	·	·	·	·	·	·	·
CC(C)NC(=O)N[C@@H]1CC[C@H](CCn2cc(-c3ccc(F)cc3)nn2)O[C@@H]1CO	·	3	·	·	·	·	·	·	·	·	·

Screens (PubChem BioAssay)
